The record followed here is PubChem BioAssay (EPA / NIEHS).

Assay [1] addresses human Vascular Endothelial Growth Factor Receptor 2 (VEGFR2), KDR (gene 3791) (UniProt P35968). Kind of assay: NVS_ENZ_hVEGFR2: NovaScreen (NVS) Enzymatic Assay for human Vascular Endothelial Growth Factor Receptor 2 (VEGFR2) (AID 2283230). Put shortly: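 Cell-free recombinant VEGFR2 kinase, fluorescent substrate with electrophoretic mobility-shift separation; read 1 h after dosing. Screened at 25 uM in duplicate, hits to concentration-response up to 50 uM; loss-of-signal versus DMSO.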

The target in assay [2] is human Tropomyosin Receptor Kinase A (TRKA), NTRK1 (gene 4914) (UniProt P04629). Briefly: NVS_ENZ_hTrkA: NovaScreen (NVS) Enzymatic Assay for human Tropomyosin Receptor Kinase A (TRKA) (AID 2283224). Put shortly: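 Recombinant human TrkA activity read after 1 h by fluorescence with electrophoretic mobility shift separating substrate and product. Primary screen in duplicate at 25 uM; actives were rerun in concentration-response up to 50 uM. Loss of signal versus DMSO.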

For assay [3], the target named is human Tyrosine Protein Kinase Receptor Tie-2 (Tie2), TEK (gene 7010) (UniProt Q02763). Briefly: NVS_ENZ_hTie2: NovaScreen (NVS) Enzymatic Assay for human Tyrosine Protein Kinase Receptor Tie-2 (Tie2) (AID 2283225). Put shortly:
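Recombinant human Tie2 kinase activity was read cell-free by fluorescence with electrophoretic mobility shift, 1 hour after dosing. The screen used 25 uM in duplicate, then concentration-response up to 50 uM. Signal loss was scored against DMSO.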

Assay [4] has as its target human Vascular Endothelial Growth Factor Receptor 1 (VEGFR1), FLT1 (gene 2321) (UniProt P17948). Kind of assay: NVS_ENZ_hVEGFR1: NovaScreen (NVS) Enzymatic Assay for human Vascular Endothelial Growth Factor Receptor 1 (VEGFR1) (AID 2283226). The procedure, abridged: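 Cell-free assay of recombinant human VEGFR1 kinase with substrate, measured 1 h after dosing; fluorescence with electrophoretic mobility-shift separation of substrate and product, referenced to DMSO; primary screen at 25 uM in duplicate, actives then run in concentration series.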

Assay [5] addresses human Vascular Endothelial Growth Factor Receptor 3 (VEGFR3), FLT4 (gene 2324) (UniProt P35916). Briefly: NVS_ENZ_hVEGFR3: NovaScreen (NVS) Enzymatic Assay for human Vascular Endothelial Growth Factor Receptor 3 (VEGFR3) (AID 2283229). Put shortly: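 Cell-free recombinant VEGFR3 kinase reaction with fluorescent substrate, read 1 h after dosing by electrophoretic mobility shift separation of substrate and product. Single-concentration duplicate screen at 25 uM, then concentration-response up to 50 uM; loss of activity versus DMSO.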

Assay [6] concerns the target sheep Cyclooxygenase-1 (Cox1), PTGS1 (gene 443551) (UniProt P05979). Kind of assay: NVS_ENZ_oCOX1: NovaScreen (NVS) Enzymatic Assay for sheep Cyclooxygenase-1 (Cox1) (AID 2283239).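 Further: actives reduce cyclooxygenase activity so potencies are for inhibitors.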 Put shortly:
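Tested in duplicate at 25 uM, then in concentration series if active, against seminal vesicle extract from sheep. Enzyme activity was measured colorimetrically at 0.66 hour and normalised to DMSO.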

Assay [7] addresses rat Acetylcholinesterase (AChE), Ache (gene 83817) (UniProt P37136). Kind of assay: NVS_ENZ_rAChE: NovaScreen (NVS) Enzymatic Assay for rat Acetylcholinesterase (AChE) (AID 2283233). The method, then:
NVS_ENZ_rAChE is a biochemical, single-readout assay that uses extracted gene-proteins from Rat brain membranes in a tissue-based cell-free assay. Measurements were taken 0.33 hour after chemical dosing in a 96-well plate.NVS_ENZ_rAChE is one of one assay component(s) measured or calculated from the NVS_ENZ_rAChE assay. It is designed to make measurements of enzyme activity, a form of enzyme reporter, as detected with absorbance signals by Colorimetric technology.Data from the assay component NVS_ENZ_rAChE was analyzed into 1 assay endpoint. This assay endpoint, NVS_ENZ_rAChE, was analyzed in the positive analysis fitting direction relative to DMSO as the negative control and baseline of activity. Using a type of enzyme reporter, loss-of-signal activity can be used to understand changes in the enzymatic activity as they relate to the gene Ache. Furthermore, this assay endpoint can be referred to as a primary readout, because this assay has produced multiple assay endpoints where this one serves a enzymatic activity function. To generalize the intended target to other relatable targets, this assay endpoint is annotated to the esterase intended target family, where the subfamily is acetylcholinesterase.
Binding assays used specific radioligands (tritiated, iodinated) with non-radioactive competitive displacement ligands in agonist or antagonist protocols (as indicated) and various reference compounds and inhibitors to titrate specific binding to receptors and transporters. Most enzyme assays (CYPs, kinases, phosphatases, proteases, HDACs) used recombinant protein and specific substrates (fluorescence mostly, some colorimetric and radioactive) and inhibitors, followed by a biochemical separation of substrate and product. All assays for the biochemical HTS were initially run in duplicate at a single concentration (10 uM for CYP450 assays and 25 uM for all others). […]

In assay [8] the test system is rat Monoamine Oxidase, MAO-A, Peripheral (MAOAP), gene 29253. Briefly: NVS_ENZ_rMAOAP: NovaScreen (NVS) Enzymatic Assay for rat Monoamine Oxidase, MAO-A, Peripheral (MAOAP) (AID 2283237). The method, then:
NVS_ENZ_rMAOAP is a biochemical, single-readout assay that uses extracted gene-proteins from Rat liver mitochondrial membranes in a tissue-based cell-free assay. Measurements were taken 1.17 hours after chemical dosing in a 96-well plate.NVS_ENZ_rMAOAP is one of one assay component(s) measured or calculated from the NVS_ENZ_rMAOAP assay. It is designed to make measurements of enzyme activity, a form of enzyme reporter, as detected with scintillation counting signals by Lysate-based radiodetection technology.Data from the assay component NVS_ENZ_rMAOAP was analyzed into 1 assay endpoint. This assay endpoint, NVS_ENZ_rMAOAP, was analyzed in the positive analysis fitting direction relative to DMSO as the negative control and baseline of activity. Using a type of enzyme reporter, loss-of-signal activity can be used to understand changes in the enzymatic activity as they relate to the gene Maoa. Furthermore, this assay endpoint can be referred to as a primary readout, because this assay has produced multiple assay endpoints where this one serves a enzymatic activity function. To generalize the intended target to other relatable targets, this assay endpoint is annotated to the oxidoreductase intended target family, where the subfamily is monoamine oxidase. […]

The target of assay [9] is rat Monoamine Oxidase, MAO-B, Central (MAOBC), Maob (gene 25750) (UniProt P19643). Briefly: NVS_ENZ_rMAOBC: NovaScreen (NVS) Enzymatic Assay for rat Monoamine Oxidase, MAO-B, Central (MAOBC) (AID 2283238). Put shortly: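 Rat brain tissue extract served as the cell-free MAO-B source; enzyme activity was read by scintillation counting 1.17 hours after compound addition. Loss of signal versus DMSO baseline was fitted; primary single-concentration screen at 25 uM, follow-up concentration-response up to 50 uM.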

Assay [10] concerns the target rabbit Imidazoline 2 Central (I2C), CKB (gene 100009085) (UniProt P00567). Briefly: NVS_ENZ_rabI2C: NovaScreen (NVS) Enzymatic Assay for rabbit Imidazoline 2 Central (I2C) (AID 2283228). Put shortly: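 Rabbit brain membranes, cell-free; readout by filter-based scintillation counting 1.5 hours after dosing, loss of signal vs DMSO. Initial duplicate test at 25 uM, then concentration-response with 50 uM top concentration.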

Usually AC50 stands for the concentration at which the activity in the assay is half-maximal.

Records with an inconclusive call do not appear. The source made the active and inactive calls. How the source made its calls: active means hit-call score of the fitted dose curve at least 0.9, where 1 is the maximum; inconclusive means response in the unintended direction; inactive means score below 0.9.

Chain of human Vascular Endothelial Growth Factor Receptor 3 (VEGFR3), FLT4 (gene 2324) (P35916 whole entry, looked up): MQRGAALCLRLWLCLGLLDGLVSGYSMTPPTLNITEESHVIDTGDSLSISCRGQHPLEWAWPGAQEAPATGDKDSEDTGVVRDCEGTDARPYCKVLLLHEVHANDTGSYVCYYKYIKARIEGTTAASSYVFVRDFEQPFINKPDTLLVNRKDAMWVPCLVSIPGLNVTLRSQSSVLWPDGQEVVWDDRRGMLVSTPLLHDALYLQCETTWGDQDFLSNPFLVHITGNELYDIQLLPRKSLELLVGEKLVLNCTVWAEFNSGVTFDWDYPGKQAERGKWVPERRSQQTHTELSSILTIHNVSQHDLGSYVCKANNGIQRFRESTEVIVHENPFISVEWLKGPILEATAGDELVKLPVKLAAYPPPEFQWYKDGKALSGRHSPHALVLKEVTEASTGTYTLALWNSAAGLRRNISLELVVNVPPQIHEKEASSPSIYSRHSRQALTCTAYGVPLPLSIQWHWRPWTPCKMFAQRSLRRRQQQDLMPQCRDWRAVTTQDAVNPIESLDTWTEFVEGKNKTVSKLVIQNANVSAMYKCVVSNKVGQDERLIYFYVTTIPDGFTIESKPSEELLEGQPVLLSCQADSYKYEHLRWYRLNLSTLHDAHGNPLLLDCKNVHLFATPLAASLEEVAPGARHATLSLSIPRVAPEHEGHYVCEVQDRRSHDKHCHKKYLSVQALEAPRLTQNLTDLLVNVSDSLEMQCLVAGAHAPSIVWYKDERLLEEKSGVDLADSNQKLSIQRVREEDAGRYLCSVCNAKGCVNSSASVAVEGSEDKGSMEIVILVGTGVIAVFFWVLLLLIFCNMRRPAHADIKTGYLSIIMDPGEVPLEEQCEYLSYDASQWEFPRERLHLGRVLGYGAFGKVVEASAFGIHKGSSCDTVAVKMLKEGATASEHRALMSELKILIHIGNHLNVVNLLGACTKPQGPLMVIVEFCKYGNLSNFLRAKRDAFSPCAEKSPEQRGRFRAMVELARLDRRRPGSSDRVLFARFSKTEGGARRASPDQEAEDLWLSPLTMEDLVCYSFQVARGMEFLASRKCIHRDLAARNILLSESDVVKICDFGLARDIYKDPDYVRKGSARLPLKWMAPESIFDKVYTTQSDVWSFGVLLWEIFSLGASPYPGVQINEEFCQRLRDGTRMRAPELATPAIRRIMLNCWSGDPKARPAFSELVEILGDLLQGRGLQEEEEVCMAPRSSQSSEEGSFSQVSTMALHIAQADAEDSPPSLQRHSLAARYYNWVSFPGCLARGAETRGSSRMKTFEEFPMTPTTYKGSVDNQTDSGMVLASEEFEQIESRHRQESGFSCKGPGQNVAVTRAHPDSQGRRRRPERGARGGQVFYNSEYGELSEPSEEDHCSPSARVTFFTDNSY
Chain of human Vascular Endothelial Growth Factor Receptor 1 (VEGFR1), FLT1 (gene 2321) (P17948 whole entry, looked up): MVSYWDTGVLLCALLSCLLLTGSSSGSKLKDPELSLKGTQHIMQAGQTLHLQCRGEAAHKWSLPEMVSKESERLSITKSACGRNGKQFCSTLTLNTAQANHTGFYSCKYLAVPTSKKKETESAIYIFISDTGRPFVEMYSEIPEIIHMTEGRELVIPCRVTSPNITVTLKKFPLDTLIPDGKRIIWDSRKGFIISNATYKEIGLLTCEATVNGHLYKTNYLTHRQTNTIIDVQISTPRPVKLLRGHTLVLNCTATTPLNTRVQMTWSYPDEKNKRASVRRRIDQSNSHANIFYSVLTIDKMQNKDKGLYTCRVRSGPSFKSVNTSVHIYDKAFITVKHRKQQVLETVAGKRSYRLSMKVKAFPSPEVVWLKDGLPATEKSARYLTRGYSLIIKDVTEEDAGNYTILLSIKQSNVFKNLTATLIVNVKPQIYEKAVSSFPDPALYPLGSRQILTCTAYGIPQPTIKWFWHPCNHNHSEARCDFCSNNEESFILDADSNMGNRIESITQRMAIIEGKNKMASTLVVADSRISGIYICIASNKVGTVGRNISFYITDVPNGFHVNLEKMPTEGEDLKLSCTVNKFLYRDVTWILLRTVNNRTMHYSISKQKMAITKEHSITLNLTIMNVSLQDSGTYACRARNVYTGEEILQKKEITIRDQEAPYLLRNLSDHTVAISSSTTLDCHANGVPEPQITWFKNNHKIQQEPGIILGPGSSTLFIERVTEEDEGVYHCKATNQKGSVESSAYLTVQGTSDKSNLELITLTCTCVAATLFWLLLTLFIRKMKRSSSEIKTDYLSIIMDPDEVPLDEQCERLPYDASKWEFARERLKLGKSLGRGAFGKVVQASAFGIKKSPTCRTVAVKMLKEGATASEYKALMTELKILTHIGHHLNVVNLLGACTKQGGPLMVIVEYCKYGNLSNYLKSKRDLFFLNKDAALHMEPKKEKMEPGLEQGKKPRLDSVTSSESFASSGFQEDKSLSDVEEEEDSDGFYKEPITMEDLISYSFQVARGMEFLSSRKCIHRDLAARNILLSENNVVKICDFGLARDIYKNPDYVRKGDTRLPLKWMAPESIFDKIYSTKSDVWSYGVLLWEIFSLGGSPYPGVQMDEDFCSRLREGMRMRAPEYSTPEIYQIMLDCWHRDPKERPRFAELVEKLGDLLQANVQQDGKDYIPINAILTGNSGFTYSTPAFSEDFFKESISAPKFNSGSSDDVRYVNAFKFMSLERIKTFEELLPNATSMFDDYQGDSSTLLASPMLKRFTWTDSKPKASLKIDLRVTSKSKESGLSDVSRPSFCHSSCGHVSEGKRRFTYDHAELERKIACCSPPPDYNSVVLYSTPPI
Chain of human Vascular Endothelial Growth Factor Receptor 2 (VEGFR2), KDR (gene 3791) (P35968 whole entry, looked up): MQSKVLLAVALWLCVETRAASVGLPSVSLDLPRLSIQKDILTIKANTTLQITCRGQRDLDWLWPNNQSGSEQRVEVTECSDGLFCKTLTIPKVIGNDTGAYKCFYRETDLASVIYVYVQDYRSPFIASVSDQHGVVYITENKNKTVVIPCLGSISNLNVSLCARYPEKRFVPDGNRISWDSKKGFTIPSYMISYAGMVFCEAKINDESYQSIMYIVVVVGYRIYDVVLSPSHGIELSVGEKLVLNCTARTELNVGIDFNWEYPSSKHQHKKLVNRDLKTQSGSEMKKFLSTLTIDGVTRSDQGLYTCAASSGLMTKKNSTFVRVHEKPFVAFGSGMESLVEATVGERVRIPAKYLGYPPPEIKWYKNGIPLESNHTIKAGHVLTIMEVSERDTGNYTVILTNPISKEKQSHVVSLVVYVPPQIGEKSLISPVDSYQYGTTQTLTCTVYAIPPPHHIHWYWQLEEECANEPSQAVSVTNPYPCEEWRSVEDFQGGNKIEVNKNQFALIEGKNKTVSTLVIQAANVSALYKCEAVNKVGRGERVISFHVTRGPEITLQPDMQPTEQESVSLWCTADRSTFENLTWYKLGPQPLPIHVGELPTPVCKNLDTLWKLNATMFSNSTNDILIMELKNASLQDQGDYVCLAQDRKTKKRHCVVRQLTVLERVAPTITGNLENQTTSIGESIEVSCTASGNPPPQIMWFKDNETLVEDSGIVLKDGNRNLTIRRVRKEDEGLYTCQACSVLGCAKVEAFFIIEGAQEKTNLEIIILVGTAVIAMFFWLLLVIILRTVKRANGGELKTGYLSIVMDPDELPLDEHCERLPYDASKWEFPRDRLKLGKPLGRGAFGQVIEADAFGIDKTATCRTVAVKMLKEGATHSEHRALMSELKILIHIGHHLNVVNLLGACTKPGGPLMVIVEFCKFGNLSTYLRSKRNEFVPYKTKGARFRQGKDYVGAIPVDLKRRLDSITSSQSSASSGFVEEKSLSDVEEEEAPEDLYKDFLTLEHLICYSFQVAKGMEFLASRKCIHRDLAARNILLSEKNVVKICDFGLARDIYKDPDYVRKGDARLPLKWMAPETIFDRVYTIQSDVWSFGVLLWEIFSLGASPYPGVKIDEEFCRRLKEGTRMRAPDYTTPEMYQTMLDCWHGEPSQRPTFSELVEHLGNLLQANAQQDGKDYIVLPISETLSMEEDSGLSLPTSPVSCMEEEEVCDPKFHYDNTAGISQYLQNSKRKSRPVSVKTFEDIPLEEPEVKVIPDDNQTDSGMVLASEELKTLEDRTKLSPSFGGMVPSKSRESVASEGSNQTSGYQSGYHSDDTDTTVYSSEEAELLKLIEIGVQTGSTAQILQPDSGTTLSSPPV
Chain of rat Acetylcholinesterase (AChE), Ache (gene 83817) (P37136 whole entry, looked up): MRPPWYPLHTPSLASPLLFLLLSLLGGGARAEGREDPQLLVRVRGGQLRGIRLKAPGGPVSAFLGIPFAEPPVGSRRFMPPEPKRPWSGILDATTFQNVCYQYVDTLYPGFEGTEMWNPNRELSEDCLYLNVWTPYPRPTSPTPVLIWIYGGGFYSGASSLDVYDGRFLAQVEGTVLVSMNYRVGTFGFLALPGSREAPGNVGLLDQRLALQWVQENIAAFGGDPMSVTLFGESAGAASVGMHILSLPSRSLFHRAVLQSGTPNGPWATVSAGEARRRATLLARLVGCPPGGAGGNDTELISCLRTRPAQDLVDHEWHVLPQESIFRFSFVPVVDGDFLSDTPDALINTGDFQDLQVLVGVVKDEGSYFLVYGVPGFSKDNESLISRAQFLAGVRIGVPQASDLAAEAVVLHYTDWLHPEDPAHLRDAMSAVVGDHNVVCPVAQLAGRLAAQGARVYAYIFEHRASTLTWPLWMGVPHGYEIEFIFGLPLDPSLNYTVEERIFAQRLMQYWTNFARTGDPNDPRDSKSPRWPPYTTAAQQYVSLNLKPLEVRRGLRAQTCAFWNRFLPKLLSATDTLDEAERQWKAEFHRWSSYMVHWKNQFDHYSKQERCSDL
Chain of rabbit Imidazoline 2 Central (I2C), CKB (gene 100009085) (P00567 whole entry, looked up): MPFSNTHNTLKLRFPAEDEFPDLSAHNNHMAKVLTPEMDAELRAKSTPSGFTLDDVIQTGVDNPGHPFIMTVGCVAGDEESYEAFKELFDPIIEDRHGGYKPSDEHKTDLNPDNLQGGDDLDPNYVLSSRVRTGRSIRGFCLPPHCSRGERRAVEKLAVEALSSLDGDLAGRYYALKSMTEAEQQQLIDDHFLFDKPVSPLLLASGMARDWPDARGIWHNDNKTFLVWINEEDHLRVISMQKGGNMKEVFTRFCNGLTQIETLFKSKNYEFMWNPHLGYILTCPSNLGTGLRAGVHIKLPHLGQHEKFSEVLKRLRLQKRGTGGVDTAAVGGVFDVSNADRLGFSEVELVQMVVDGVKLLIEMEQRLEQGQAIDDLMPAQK

In the case of `O=C(CBr)c1ccc(O)cc1`, the result in [1] was inactive.
For `OCCN(CCO)CCO`, the result in assay [1] was inactive.
`CCCCCCCCCCCCc1cccc(S(=O)(=O)O)c1`: the AC50 in assay [2] was 36.3 µM (active); in [3] it was 12.4 µM (active); in [4], 22.9 µM (active); in assay [5] it was 10.7 µM (active); in assay [1], 9.17 µM (active); in assay [6], 5.06 µM (active).
Consider `N#CCCC(Br)(C#N)CBr` (centres undefined), for which the AC50 in [6] was 4.04 µM (active).
`CCOC(=O)CCN(SN(C)C(=O)Oc1cccc2c1OC(C)(C)C2)C(C)C`: the AC50 in assay [7] was 1.33 µM (active).
`CC(C=O)Cc1ccc2c(c1)OCO2` (centres undefined): in [6], the AC50 was 25 µM (active).
In the case of `CCOP(=O)(OCC)OC(=CCl)c1ccc(Cl)cc1Cl`, the AC50 in [7] is 6.51 µM (active).
As to `O=C1c2ccccc2C(=O)C1C(=O)C(c1ccccc1)c1ccc(Cl)cc1` (centres undefined), the AC50 in assay [3] is 2.26 µM (active); in assay [5], 2.4 µM (active). Further, in assay [6], the outcome was inactive.
`Oc1cc(Cl)c(Cl)cc1Cl`: the compound was called inactive in assay [1]. Further, the results for the AC50 in assay [8] and in assay [9] were 19.6 µM (active) and 8.69 µM (active), respectively.
Take `Nc1c(Oc2ccccc2)cc(O)c2c1C(=O)c1ccccc1C2=O`: in assay [4], the AC50 is 0.898 µM (active).
With `CC(C)O.CC(C)O.OCCN(CCO)CCO.OCCN(CCO)CCO.[Ti]`, the AC50 in assay [3] is 3.53 µM (active); in assay [5], 21.8 µM (active); in assay [1], 6.5 µM (active).
For `CC(C)(C)c1ccccc1O`, the result in assay [6] was inactive.
As to `CCCCCCCCCCCCOS(=O)(=O)O`, in assay [3], the AC50 was 26.9 µM (active).
Turning to `Nc1ncn[nH]1`, the compound was classed as inactive in assay [6].
With `C=CC(=O)NC(C)(C)CC(C)=O`, the AC50 in [6] is 21.4 µM (active).
In the case of `N#Cc1cccnc1`, the result in assay [3], in assay [4] and in assay [1] was inactive.
Turning to `Clc1cccc(Cl)c1Cl`, the compound was called inactive in [3] and in assay [4].
Regarding `O=[N+]([O-])c1cccc2ccccc12`, the compound was classed as inactive in [6].
As for `O=c1oc2ccccc2c(O)c1C(CC(O)c1ccc(-c2ccc(Br)cc2)cc1)c1ccccc1` (centres undefined), the figures for the AC50 in [4] and in [6] were 16.9 µM (active) and 1.31 µM (active), respectively.
With `COc1nn(C(=O)NS(=O)(=O)c2ccccc2OC(F)(F)F)c(=O)n1C`, the AC50 in assay [3] was 24.5 µM (active); in assay [5] it was 11.4 µM (active).
Regarding `O=C(O)COc1cc(Cl)c(Cl)cc1Cl`, in [6], the compound was called inactive.
In the case of `O=C(N[C@H]1CN2CCC1CC2)c1ccc2c(c1)OCCO2`, the outcome in assay [3], in assay [4], in assay [5] and in assay [1] was inactive.
Turning to `COc1ccc(N)cc1`, in assay [6], the AC50 is 26 µM (active).
Turning to `c1ccc2sc(SNC3CCCCC3)nc2c1`, the compound was called inactive in assay [6].
On to `CCOC(=O)C(SP(=S)(OC)OC)c1ccccc1` (centres undefined), for which the AC50 in assay [7] is 10.2 µM (active).
For `COc1ccccc1N`, the call in assay [10] was inactive. For the same compound, in [6], the AC50 is 0.146 µM (active).
As for `CN(C)CCN(C)C`, in assay [6], the compound was classed as inactive.
As to `C=C(C)C(=O)OCC(CC)CCCC` (centres undefined), in [4], the call was inactive.
`[Cl][Sn]([c]1ccccc1)([c]1ccccc1)[c]1ccccc1`: the outcome in [6] was inactive.
